From PubChem BioAssay
In the library only some 7.9% were active in any assay of this set; here they are far more common.
KB-V1 cytotox – KB-V1 MDR subline cytotoxicity | KB-V1 MDR cells viability, CellTiter-Glo, 72 h | Potency, µM (doses to about 46.1 µM), most hits filed as cytotoxic | 3.4% of 400,000 active; also: % is scaled to controls: 0 for no effect and ±100 for the full control effect; nearly all actives have a fitted effect of over 60% in size
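Drug-selected KB-V1 cells, grown in DMEM lacking phenol red with 10% FBS, receive compound titrations; after three days at 37 degrees C, surviving cell ATP is quantified by CellTiter-Glo luminescence and responses normalized and curve-fitted.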
MCF10A rerep – DNA re-replication induction in MCF 10a cells; Potency, µM (top dose mostly 46.1 µM), for inactives: at the top dose activity, positive = re-replication, most hits filed as activators; AID 624296; MCF 10A DNA re-replication, Hoechst nuclear intensity, 48 h; 2.9% of 350,000 active; also: % of control where 0% means no effect; nearly all actives have a fitted effect of over 50% in size
HT1080 IDH1KD tx – toxicity to HT-1080 IDH1 knockdown cells (counter line); HT-1080 IDH1 knockdown viability, ATP luminescence, 48 h; Potency, µM (highest dose often 46.1 µM), for inactives: top-dose activity, negative = toxicity, actives largely listed as cytotoxic; 2% of 360,000 active;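 also: 0% = DMSO wells and -100% = cell-free medium wells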
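% activity derives from luminescence (CellTiter-Glo), normalised to DMSO and no-cell wells. HT-1080-IDH1KD cells, 750/well, had 48 h compound exposure at 37 °C.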
SW480 rereplic – inducers of DNA re-replication in SW480 colon cancer cells; Potency, µM (titrated, usually from 46.1 µM), for the others: at the highest dose re-replication activation, most hits filed as activators; AID 624297; 1.8% of 340,000 active; SW480 DNA re-replication, Hoechst DNA content imaging, 48 h; also: % of control where 0% means no effect; nearly all actives have a fitted effect of over 55% in size
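Compounds, transferred as 23 nL by pin tool, were incubated with cells for 48 hr; DNA content per nucleus was then quantified by Hoechst staining and fluorescence plate imaging.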
HT1080NT lethal – kills 2HG-producing HT-1080-NT fibrosarcoma cells; 1.6% of 360,000 active; AID 686970; HT-1080-NT fibrosarcoma viability, CellTiter-Glo ATP luminescence, 48 h; Potency, µM (doses to about 46.1 µM), without a hit: top-dose activity, negative = less viability, actives largely listed as cytotoxic;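 also: NT is the 2HG producing partner of a matched IDH1 knockdown line; 0% = DMSO-treated cells and -100% = media-only wells without cells; nearly all actives have a fitted effect of over 55% in size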
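Fibrosarcoma NT cells, 750 per well in 5% FBS RPMI, were exposed to compound for 48 hours. Viability: CellTiter-Glo luminescence.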
KB-3-1 tox – KB-3-1 parental cell cytotoxicity; KB-3-1 viability, CellTiter-Glo ATP luminescence, 72 h; Potency, µM (series often up to 46.1 µM), most hits filed as cytotoxic; 1.4% of 400,000 active; AID 1347075; also: % is scaled to controls: 0 for no effect and ±100 for the full control effect; nearly all actives have a fitted effect of over 60% in size
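Parental KB-3-1 viability, qHTS format: 72 h compound exposure, 37 °C; CellTiter-Glo; media-only wells and DMSO plates as controls; concentration-effect fits on corrected data.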
Numbers without * were called inactive; [ ] = remark or other dose. Calls follow the shape of the dose curve; as a rule, active = well fitted curve in the direction sought with a large enough effect; inconclusive = small, poorly fitted or top-dose-only effect, or another doubt; inactive = no such curve, though single readings can be large; an effect the other way counts as inactive or inconclusive. Potency is read from the fitted curve at half-maximal effect.

How did CCCCCN(C(=O)CCC(=O)OCc1ccc(C(C)(C)C)cc1)c1c(N)n(CCCC)c(=O)[nH]c1=O do in these assays?
KB-V1 cytotox: inactive; MCF10A rerep: 20.6µM*; HT1080 IDH1KD tx: inconclusive; SW480 rereplic: -1.3%; HT1080NT lethal: -27.4%; KB-3-1 tox: inactive

What do the screens show for `CCCn1c2ccccc2c2cnn(CC(=O)NCCc3ccc(C)cc3)c(=O)c21`?
KB-V1 cytotox: inactive; KB-3-1 tox: inactive

How did Cc1ccc(CNc2ncnc3cc(Cl)ccc23)o1 do in these assays?
KB-V1 cytotox: 20.6µM*; MCF10A rerep: -15.4%; HT1080 IDH1KD tx: -3.2%; SW480 rereplic: 2.9%; HT1080NT lethal: -4.8%; KB-3-1 tox: inconclusive

What do the screens show for `COc1ccc(C2=C(C)C(=O)N(Cc3ccc(C(=O)NCc4cccc(C)c4)cc3)S2(=O)=O)cc1`?
KB-V1 cytotox: inactive; KB-3-1 tox: inactive

How did C/C=C/c1ccc2c(c1)O[C@H](CN(C)C(=O)NC1CCCC1)[C@H](C)CN([C@H](C)CO)S2(=O)=O do in these assays?
KB-V1 cytotox: inactive; HT1080 IDH1KD tx: -3.8%; HT1080NT lethal: -1.6%; KB-3-1 tox: inactive

What do the screens show for `CC12CN3CC(C)(CN(C1)C3c1ccc(OCc3ccccc3)cc1)C2=O` (configuration not stated)?
KB-V1 cytotox: inactive; KB-3-1 tox: inactive

What do the screens show for `CC(=O)c1ccc(Oc2nc(C)nc3c2oc2ccccc23)cc1`?
KB-V1 cytotox: inactive; KB-3-1 tox: 18.4µM*

Results for COc1ccc(C)cc1NC(=O)c1cnc2ccc(C)cn2c1=O ?
KB-V1 cytotox: inactive; KB-3-1 tox: inactive

How did Cc1cccc(Nc2nc(N)nc(CSc3nccc(C)n3)n2)c1 do in these assays?
KB-V1 cytotox: inactive; MCF10A rerep: 9.6%; HT1080 IDH1KD tx: 1.5%; SW480 rereplic: 2.8%; HT1080NT lethal: 2.9%; KB-3-1 tox: inactive

Results for COc1ccc(C(=O)O/N=C/c2c(C(F)(F)F)nn(C)c2SCc2ccccc2Cl)cc1 ?
KB-V1 cytotox: inconclusive; MCF10A rerep: inconclusive; HT1080 IDH1KD tx: -25.5%; SW480 rereplic: inconclusive; HT1080NT lethal: -17.9%; KB-3-1 tox: 7.31µM*

Results for COC(=O)Cc1[nH]n(-c2nc3ccccc3s2)c(=O)c1C(C)=O ?
KB-V1 cytotox: inactive; MCF10A rerep: -5.0%; HT1080 IDH1KD tx: -18.7%; SW480 rereplic: -12.0%; HT1080NT lethal: -25.5%; KB-3-1 tox: inactive

How did Cc1[nH]c2ccccc2c1C(=O)c1cc(Cc2ccccc2)sc1N do in these assays?
KB-V1 cytotox: 18.4µM*; HT1080 IDH1KD tx: inconclusive; HT1080NT lethal: inconclusive; KB-3-1 tox: 20.6µM*

What do the screens show for `COc1cccc2c1Oc1ncccc1N(C(=O)Nc1ccc(F)c(Cl)c1)C2`?
KB-V1 cytotox: inactive; KB-3-1 tox: inactive

What do the screens show for `Cc1cccc(C)c1NC(=O)c1sc(-n2nc(C)c(Cc3ccc4c(c3)OCO4)c2C)nc1C`?
KB-V1 cytotox: inactive; KB-3-1 tox: inactive

How did CCc1cnc2c(c1SCC(=O)c1ccc(Cl)cc1)c(=O)n(C)c(=O)n2C do in these assays?
KB-V1 cytotox: inactive; KB-3-1 tox: inactive

Results for O=C(Nc1nc2ccccc2[nH]1)c1ccc(F)cc1 ?
KB-V1 cytotox: inconclusive; MCF10A rerep: 1.5%; HT1080 IDH1KD tx: inconclusive; SW480 rereplic: inconclusive; HT1080NT lethal: -0.1%[9.24 µM]; KB-3-1 tox: inconclusive

What do the screens show for `CN(C1CCCCC1)S(=O)(=O)c1ccc2c(c1)c(=O)c(C(=O)NCCc1ccc(Cl)cc1)cn2C`?
KB-V1 cytotox: inactive; KB-3-1 tox: inconclusive

How did CC(C)(c1ccccc1)c1ccc(OCCCNCCO)cc1 do in these assays?
KB-V1 cytotox: inconclusive; MCF10A rerep: inconclusive; HT1080 IDH1KD tx: 18.4µM*; SW480 rereplic: -14.0%; HT1080NT lethal: inconclusive; KB-3-1 tox: inconclusive

Results for CC(CCc1ccccc1)NC(=O)COC(=O)c1ccc(S(C)(=O)=O)c([N+](=O)[O-])c1 (configuration not stated) ?
KB-V1 cytotox: inactive; MCF10A rerep: inconclusive; HT1080 IDH1KD tx: 7.31µM*; SW480 rereplic: inconclusive; HT1080NT lethal: 16.4µM*; KB-3-1 tox: inactive

Results for COc1ccc(Cn2c(SCc3ccc(C)cc3)nc3cc(OC)c(OC)cc3c2=N)cc1Cl ?
KB-V1 cytotox: inconclusive; MCF10A rerep: 4.11µM*; HT1080 IDH1KD tx: 23.1µM*; SW480 rereplic: inconclusive; HT1080NT lethal: 20.6µM*; KB-3-1 tox: inconclusive

How did CCOC(=O)c1ccc2c(c1)N(CC(=O)Nc1ccc(C)cc1C)C(=O)c1ccccc1S2 do in these assays?
KB-V1 cytotox: inactive; KB-3-1 tox: inactive

Results for CCCCn1c(SCc2ccc(C(=O)OC)o2)nc2cc(S(N)(=O)=O)ccc21 ?
KB-V1 cytotox: inconclusive; MCF10A rerep: -3.0%; HT1080 IDH1KD tx: -4.1%[9.24 µM]; SW480 rereplic: -0.1%; HT1080NT lethal: inconclusive; KB-3-1 tox: 18.4µM*

How did O=C(NCC1COc2ccccc2O1)c1cccc(S(=O)(=O)N2CCCCC2)c1 (configuration not stated) do in these assays?
KB-V1 cytotox: inactive; MCF10A rerep: 3.4%; HT1080 IDH1KD tx: -0.5%; SW480 rereplic: 3.3%; HT1080NT lethal: -8.6%; KB-3-1 tox: inconclusive

How did Cc1ccc(CNC(=O)C(=O)NCC2CCCN2S(=O)(=O)c2cccs2)cc1 (configuration not stated) do in these assays?
KB-V1 cytotox: 9.2µM*; MCF10A rerep: 6.4%; HT1080 IDH1KD tx: 21.9%; SW480 rereplic: -1.4%; HT1080NT lethal: 7.5%; KB-3-1 tox: inactive

How did O=C(CCS(=O)(=O)c1cccc2nonc12)Nc1ccc(F)cc1F do in these assays?
KB-V1 cytotox: inconclusive; KB-3-1 tox: inactive

Results for CC(C)(C)c1ccc(OCCCNC2CCCC2)cc1 ?
KB-V1 cytotox: inconclusive; MCF10A rerep: 16.4µM*; HT1080 IDH1KD tx: inconclusive; SW480 rereplic: inconclusive; HT1080NT lethal: inconclusive; KB-3-1 tox: inconclusive

How did C[C@@H]1CN([C@@H](C)CO)C(=O)Cc2cc(NC(=O)Nc3ccc(F)cc3)ccc2O[C@@H]1CN(C)Cc1ccc(Cl)c(Cl)c1 do in these assays?
KB-V1 cytotox: inconclusive; MCF10A rerep: 20.3%; HT1080 IDH1KD tx: inconclusive; SW480 rereplic: -27.1%; HT1080NT lethal: 18.4µM*; KB-3-1 tox: inconclusive
